Assay outcomes from PubChem.
Only some compounds are listed: those with a hit (about 7.3% of all), similar ones and a draw of the others.
SMN2 splice up = qHTS Assay for Enhancers of SMN2 Splice Variant Expression; HEK293 SMN2-luciferase splicing reporter, luminescence, 30-36 h; Potency, µM (doses to about 46.1 µM), inactives show at the top dose activity change, positive = activation, hits mostly activators; 210,000 tested, 2.8% active; further: % of control where 0% means no effect; nearly all actives have a fitted effect of over 55% in size
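HEK293 cells carry an SMN2 […]–luciferase reporter in which exon 7 inclusion puts luciferase in frame. Cells were plated 10-12 h before compound addition, then incubated 30-36 h at 37C. ONE-Glo luminescence was read; sodium butyrate at 4.5 mM final served as control.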
Luc counter = Counterscreen for Luciferase (Kinase-Glo TM) Inhibition | Luciferin 4-monooxygenase (Photuris pensylvanica), Q27757 | Kinase-Glo luciferase, ATP luminescence, 8 min | Potency, µM (highest dose often 38.3 µM), for inactives: at the highest dose activity change, negative = inhibition, hits mostly inhibitors | 200,000 tested, 0.28% active | AID 1379, 2008; further: on the % scale 0 is the no-effect control and ±100 the full control effect; nearly all actives have a fitted effect of over 60% in size
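Luminescence was the read-out, taken after 8-minute incubation at ambient temperature. Luciferase turned over luciferin with 10 uM ATP in imidazole pH 7.2 buffer containing KCl, MgCl2, Tween 20 and BSA.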
ELG1 genotox = qHTS screen for small molecules that induce genotoxicity in human embryonic kidney (HEK293T) cells expressing luciferase-tagged ELG1 | Potency, µM (highest dose often 46 µM), for inactives: at the highest dose activity change, positive = activation, usual class: activators | 330,000 tested, 1.3% active | HEK293T ELG1-luciferase reporter, luminescence, 16 h; further: % of control where 0% means no effect; nearly all actives have a fitted effect of over 60% in size
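HEK293T cells expressing luciferase-tagged ELG1 were treated with compound or DMSO for 16 hr at 37°C. Luciferase activity was then read after 30 min with ONE-Glo at room temperature; rising signal flags genetic stress.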
FLuc modulator = qHTS profiling assay for firefly luciferase inhibitor/activator using purifed enzyme and Km concentrations of substrates (counterscreen for miR-21 project); Potency, µM (top dose mostly 57.5 µM), without a hit: top-dose activity change, negative = inhibition, actives largely listed as inhibitors; 360,000 tested, 6.9% active; Luciferin 4-monooxygenase (Photinus pyralis), P08659; purified FLuc, Km substrates, luminescence inhibition;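 further: plate controls were vehicle for no effect and reference inhibitor for full effect; nearly all actives have a fitted effect of over 55% in size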
Target sequence (P08659 whole entry, looked up): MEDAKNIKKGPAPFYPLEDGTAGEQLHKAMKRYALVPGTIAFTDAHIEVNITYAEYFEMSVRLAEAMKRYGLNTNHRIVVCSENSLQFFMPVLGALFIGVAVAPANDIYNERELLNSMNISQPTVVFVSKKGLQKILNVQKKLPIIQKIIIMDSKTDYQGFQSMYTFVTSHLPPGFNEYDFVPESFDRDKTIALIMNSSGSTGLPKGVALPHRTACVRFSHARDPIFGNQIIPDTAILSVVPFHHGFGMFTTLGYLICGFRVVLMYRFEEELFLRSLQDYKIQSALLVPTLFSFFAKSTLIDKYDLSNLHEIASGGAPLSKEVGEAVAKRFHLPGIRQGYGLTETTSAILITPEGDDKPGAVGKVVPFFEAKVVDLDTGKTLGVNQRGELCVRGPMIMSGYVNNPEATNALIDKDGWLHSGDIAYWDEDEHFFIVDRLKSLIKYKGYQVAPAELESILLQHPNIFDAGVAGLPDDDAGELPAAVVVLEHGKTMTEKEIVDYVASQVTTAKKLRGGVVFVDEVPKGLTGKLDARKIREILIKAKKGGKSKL
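Biochemical qHTS of compounds, final roughly 60 µM downward over six points, against 10 nM purified firefly luciferase using Km concentrations of substrates (10 uM D-luciferin, 10 uM ATP) in Tris acetate pH 7.5 buffer; luminescence output.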
Rab9 prom act = qHTS Assay for Rab9 Promoter Activators; Huh7 Rab9 promoter-luciferase reporter, luminescence, 24 h; Potency, µM (top dose mostly 9.22 µM), without a hit: at the top dose activation, negative = inhibition, actives largely listed as activators; 320,000 tested, 2.8% active; further: % of control where 0% means no effect; nearly all actives have a fitted effect of over 60% in size
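Cells were plated at 1500 per well in reduced-serum medium with 10% FBS and left 2 h. Compound in DMSO was then added for 24 h at 37 °C. Reporter signal was read by luminescence after 10 min with luciferase detection reagent.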
NPC1 promoter act = qHTS Assay for NPC1 Promoter Activators; Huh7 NPC1 promoter luciferase reporter, 24 h; Potency, µM (doses to about 9.22 µM), inactives show at the top dose activation, hits mostly activators; 320,000 tested, 2.4% active; AID 485313, 2010; further: % of control where 0% means no effect; nearly all actives have a fitted effect of over 60% in size
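Quantitative HTS used a cell-based reporter: Huh7 cells stably bearing the NPC1 promoter upstream of luciferase were treated with compounds for 24 h, and promoter activation was read as luminescence.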
Numbers without * were called inactive; ? = inconclusive; . = no result given; [ ] = dose if it differs, or a comment. The call rests on the fitted dose curve; in most records, active means well fitted curve in the direction sought with a large enough effect; inconclusive means small, poorly fitted or top-dose-only effect, or another doubt; inactive means no such curve, though single readings can be large; an effect the other way counts as inactive or inconclusive. Potency means the concentration at half of the fitted maximal effect.

SMILES	SMN2 splice up	Luc counter	ELG1 genotox	FLuc modulator	Rab9 prom act	NPC1 promoter act
O=S(=O)(c1ccc(SCCO)nc1)N1CCOCC1	.	.	1%	4%	-11%	-12%
Cn1cccc1CC(=O)N/N=C/c1ccc(C(C)(C)C)cc1	.	.	15%	17µM*	?	27%
COc1ccccc1N1CCN(C(=O)c2cc3c(s2)CCC3)CC1	-15%	0%	-2%	-3%	0%	1%
O=C(Nc1ccc2oc(-c3ccccc3F)nc2c1)c1ncn[nH]1	14µM*	-14%	?	2.1µM*	0.5µM*	0.35µM*
CCCCN(c1ccccc1)c1ncnc2c1cnn2-c1cccc(C)c1	.	.	.	-15%	.	.
Cc1cc(NC(=O)c2noc3c2CCc2ccccc2-3)no1	?	1%	?	-11%	?	27%
Oc1ccc(Br)cc1C1Nc2ccccc2S1 (stereo unspecified)	.	.	?	?	?	17%
COc1cc(C)ccc1OCc1cc(C(=O)N2CCCCCCC2)no1	.	.	?	21µM*	4.5µM*	?
O=C(Cn1nnc2ccccc21)OCc1ccccc1	.	.	1%	21µM*	0%	-6%
C/C(=N\NC(=O)c1ccn(C)n1)c1cccc(NC(=O)c2ccncc2)c1	-5%	1%	-1%	15µM*	-5%	0%
COc1ccc(-n2sc3ccc(F)cc3c2=O)cc1	.	.	5%	?	3.5µM*	?
Cc1csc(=NC(=O)c2ccccc2)n1Cc1ccco1	-26%	6%	1%	?	17%	13%
CCc1ccc(NC(=O)C2(c3cccs3)CCOCC2)cc1	.	.	.	-10%	.	.
Cc1cccc(NC(=O)C(=O)NCCc2csc(-c3ccc(F)cc3)n2)c1C	.	.	.	-2%	.	.
O=C1CC(c2ccccc2)NN1 (stereo unspecified)	.	.	4%	-2%	1%	-2%
O=C(/C=C/c1ccc(Cl)cc1Cl)c1ccc[nH]1	7%	-3%	?	2.7µM*	22%	13%
O=C(NCCCNC(=O)C(F)(F)C(F)F)C(F)(F)C(F)F	1%	-2%	0%	-2%	-10%	-1%
CCN(CC)c1ccc(/C=C(/C#N)c2nc3ccc(C)cc3[nH]2)c(OC(C)C)c1	-1%	-1%	-5%	5.4µM*	-2%	-2%
c1cncc(-c2noc(-c3cccc4ccccc34)n2)c1	8%	13%	8.2µM*	7.6µM*	?	16%
CCCCNC(=O)CN1C(=O)c2cccc(N)c2C1=O	4%	4%	0%	-3%	-2%	-4%
CCOC(=O)c1cc(-c2ccccc2)sc1NC(=O)c1ccc(OC)c(OC)c1	-26%	0%	-2%	-20%	-6%	-3%
COc1cc2ccccc2cc1C(=O)Nc1ccc(CN2CCOCC2)cc1	.	.	-11%	15µM*	19%	19%
COc1ccc(OC)c(/C=N/NC(=O)c2cc3c(OC)c(OC)ccc3[nH]2)c1	17%	-2%	0%	4.8µM*	3%	-2%
CCOC(=O)C(=O)c1c(-c2ccccc2)nc2ccccn12	17%	0%	-5%	-7%	12%	-1%
CC(=O)c1cccc(NC(=O)c2cc(-c3ccc(C)cc3)on2)c1	?	0%	4.6µM*	?	?	?
SMILES	SMN2 splice up	Luc counter	ELG1 genotox	FLuc modulator	Rab9 prom act	NPC1 promoter act
CCN(CC)C(=S)Nc1ccc([N+](=O)[O-])cc1	47%	-4%	5%	1%	0%	-5%
Cc1cc(C)n(-c2nc3ccccc3s2)n1	.	-26%	?	21µM*	27%	17%
COc1ccc(C(=O)c2coc3ccc(OC(C)=O)cc23)cc1	.	.	?	9.5µM*	15%	?
CCOc1ccc(NCC(=O)Nc2ccc(C)cc2C)cc1	-9%	-3%	-3%	0%[2.3 µM]	-4%	-5%
C/C(=N\Nc1cc(C(F)(F)F)ccc1Cl)c1ccncc1	.	.	2%	0%	-1%	-1%
N/C(=N\OC(=O)N1CCOCC1)c1ccccc1	-75%	?	6%	17µM*	27%	24%
Cc1ccc(C(=O)c2cc3ccccc3o2)cc1[N+](=O)[O-]	-4%	-1%	?	7.6µM*	2.8µM*	?
Cc1ccc(NC(=O)C2CCCCC2)cc1C	.	.	8%	-11%	2%	0%
C[N+]1([O-])[C@@H]2Cc3cc4c(cc3[C@@H]1Cc1cc3c(cc12)OCO3)OCO4 (stereo partly specified)	.	.	2%	-1%	0%	-3%
COc1ccc2[nH]c(C(=O)N/N=C/c3ccccc3OC)cc2c1	.	.	-4%	19µM*	0%	-18%
CN1CCC(N(C)S(=O)(=O)c2ccc(NC(=O)COc3cccc(Cl)c3)cc2)CC1	.	.	-1%	-1%	-4%	-2%
Cc1ccc(CNC(=O)CCc2c(C)nc3nc(C)nn3c2C)cc1	5%	.	.	-6%	.	.
CCc1ccc2[nH]c(=O)c(CN(CCCO)C(=O)NCc3ccccc3)cc2c1	8%	0%	-2%	0%	-7%	1%
O=C(C1COc2ccccc2O1)N1CCN(S(=O)(=O)c2cc(F)ccc2F)CC1 (stereo unspecified)	.	.	3%	4%	-3%	-5%
CC(=O)Oc1ccc2cc(-c3nc4ccccc4n3C)c(=O)oc2c1	?	-8%	?	?	2.8µM*	?
Cc1cc(C)c2c(N)c(C(=O)N/N=C/c3ccccc3)sc2n1	.	.	?	3.4µM*	1.8µM*	1.8µM*
Cc1ccc(CSCC2Nc3ccc(C(=O)N4CCN(c5cccc(C)c5)C(C)C4)cc3NC2=O)cc1 (stereo unspecified)	.	.	-2%	0%	-4%	-5%
O=C(NN1C(=O)/C(=C/c2ccc(O)c([N+](=O)[O-])c2)SC1=S)c1ccccc1Cl	-21%	-8%	-6%	17µM*	-1%	0%
Oc1ccc(/C(Cc2ccc3ccccc3n2)=N\Nc2ccccc2)c(O)c1	.	.	?	?	?	1%
Cc1cc(-c2csc(Nc3ccccn3)n2)ccc1F	.	.	?	1.7µM*	1.6µM*	1.4µM*
COc1ccc(OC)c(-c2c3c([nH]c(=S)c2C#N)CCCC3)c1	-2%	0%	-5%	?	11%	-5%
CCOc1ccc(NC(=O)CCC(=O)Nc2nnc(CC)s2)cc1	.	.	16%	-1%	-1%	19%
Cc1cc(C)cc(OCC(=O)Nc2nonc2NC(=O)COc2cc(C)cc(C)c2)c1	-2%	1%	-1%	-2%	-6%	-2%
O=C(/C=C/c1ccc(Cl)c(Cl)c1)N1CCc2ccccc21	7.1µM*	0%	?	?	2.8µM*	3.2µM*
Cc1ccc(-c2nnc(Cc3ccc([N+](=O)[O-])cc3)o2)cc1	.	12%	?	-2%	2.2µM*	?
